# Data published in PubChem BioAssay (Tox21).
# Inconclusive results are not listed. Values without a mark were called inactive. Active and inactive are the calls of the source. The call rests on the fitted dose curve; in most records, active means well fitted activation curve with a large enough effect in the repeat runs; inconclusive means weak or mixed curves; inactive means no such curve, though single readings can be large or run the other way.
# Biological target: Nuclear receptor subfamily 1 group I member 2 (Homo sapiens) (UniProt O75469)
# Experiment: CYP3A4 induction through human pregnane X receptor (PXR) by small molecules, qHTS assay (AID 1346984); further: nearly all actives have a fitted effect of over 40% in size
# Conditions: DPX-2 HepG2 PXR, CYP3A4-luciferin luminescence, 24 h; series mostly up to 46.1 µM; activation: at the top concentration
# Method in brief: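 After 24 h at 37C with compound, DPX-2 cells (HepG2, co-transfected PXR response element and CYP3A4 promoter-luciferase) got 3uM final P450-Glo Luciferin-IPA for 3 h; One-Glo luminescence followed.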
# On the % scale 0 is the no-effect control and ±100 the full control effect; potency means the concentration at half of the fitted maximal effect.
SMILES,Potency,activation
Oc1ccccc1C=NCc1ccccc1,14.1 µM (active),
NC/C=C/C(=O)O,,-4.1%
COc1ccccc1N1CCN(CCCNc2cc(=O)n(C)c(=O)n2C)CC1,,8.21%
CS(=O)(=O)c1ccc([C@@H](O)[C@@H](CF)NC(=O)C(Cl)Cl)cc1,,2.4% [at 20.6 µM]
C=CC(C)(O)CC/C=C(\C)CCC=C(C)C (stereo not drawn),,-13.6%
Cc1cc(NS(=O)(=O)c2ccc(N)cc2)nc(C)n1,,-10.9%
CCC(=O)O[C@]1(C(=O)SCF)[C@H](C)C[C@H]2[C@@H]3C[C@H](F)C4=CC(=O)C=C[C@]4(C)[C@@]3(F)[C@@H](O)C[C@@]21C,,-23.9% [at 20.6 µM]
FC(F)(F)C(F)(F)C(F)(F)C(F)(F)C(F)(F)C(F)(F)C(F)(F)C(F)(F)Br,,-5.43%
CCN(CC)CC1CCCCN1CC(=O)N1c2ccccc2C(=O)Nc2cccnc21 (stereo not drawn),,4.85%
CCN[C@H]1CN(CCCOC)S(=O)(=O)c2sc(S(N)(=O)=O)cc21,,10.5% [at 20.6 µM]
CCCN(CCC)C(=O)C(CCC(=O)O)NC(=O)c1ccccc1 (stereo not drawn),,-6.75%
CCCCN1C[C@H](O)[C@@H](O)[C@H](O)[C@H]1CO,,-13.6%
C[C@@H]1CN(c2c(F)c(N)c3c(=O)c(C(=O)O)cn(C4CC4)c3c2F)C[C@H](C)N1,,-1.11%
COc1ccc(S(=O)(=O)Nc2nnc(CC(C)C)s2)cc1,inactive,
Cc1c(C(=O)NCCO)[n+](=O)c2ccccc2n1[O-],,-1.12%
COc1ccccc1OCC(O)COC(N)=O (stereo not drawn),,4.36% [at 20.6 µM]
CC1(C)S[C@@H]2[C@H](NC(=O)C(C(=O)O)c3ccccc3)C(=O)N2[C@H]1C(=O)O (stereo partly drawn),,6.04%
CCN(CC)CCNC(=O)COc1ccc(Cl)cc1,,-1.55%
